Results from PubChem BioAssay (EPA / NIEHS).
Several values for one entry are separate records, joined by “and”; a condition that tells them apart may be missing. Identical values can stand only once. More than one record can exist for a structure, and the calls need not agree. Activity calls are given as the source filed them. The calls were made as follows: active = hit-call score of the fitted dose curve at least 0.9, where 1 is the maximum; inactive = score below 0.9.

Assays:
Settings in all cases: mRNA level, 48 h; actives raise or lower the signal
[1] = read-out: Cytochrome P450 (CYP24A1), CYP24A1 (gene 1591); assay: LTEA_HepaRG_CYP24A1: Life Technologies and Expression Analysis (LTEA) Assay for Cytochrome P450 (CYP24A1) using HepaRG (AID 2283478)
In short: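 HepaRG cells plated 48 h, then exposed in duplicate in serum-free induction medium for 48 h to 8-point half-log series from 100 uM in 0.5% DMSO. CYP24A1 mRNA by Fluidigm qRT-PCR, normalized to ACTB, GAPDH, POLR2A; bidirectional fit versus DMSO.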

[2] = read-out: Cytochrome P450 (CYP1A2), CYP1A2 (gene 1544); assay: LTEA_HepaRG_CYP1A2: Life Technologies and Expression Analysis (LTEA) Assay for Cytochrome P450 (CYP1A2) using HepaRG (AID 2283479)
In short: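 Differentiated human HepaRG cells in serum-free induction medium exposed 48 hours in duplicate to 8 half-log concentrations from 100 uM, 0.5% DMSO. CYP1A2 mRNA quantified by qRT-PCR, normalized to ACTB, GAPDH and POLR2A; bidirectional fitting versus DMSO.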

[3] = read-out: cysteine-aspartic acid protease (CASP8), CASP8 (gene 841); assay: LTEA_HepaRG_CASP8: Life Technologies and Expression Analysis (LTEA) Assay for cysteine-aspartic acid protease (CASP8) using HepaRG (AID 2283480)
In short: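 CASP8 transcript measured by TaqMan qRT-PCR with ACTB/GAPDH/POLR2A normalization, after 48 h chemical exposure of HepaRG cells in serum-free induction medium. Eight concentrations, top 100 uM, half-log steps, 0.5% DMSO vehicle; fits in both directions versus DMSO.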

[4] = read-out: Cytochrome P450 (CYP2B6), CYP2B6 (gene 1555); assay: LTEA_HepaRG_CYP2B6: Life Technologies and Expression Analysis (LTEA) Assay for Cytochrome P450 (CYP2B6) using HepaRG (AID 2283481)
Protocol: (§1) LTEA_HepaRG is a cell based, multiplexed-readout assay that uses HepaRG, a human liver cell line, with measurements taken at 48 hours after chemical dosing on a 96-well plate.LTEA_HepaRG_CYP2B6 is one of 102 assay component(s) measured in the LTEA HepaRG cell culture assay. It is a marker of NR mediated metabolism.Data from the assay component LTEA_HepaRG_CYP2B6 was analyzed into 1 endpoint. This assay endpoint, LTEA_HepaRG_CYP2B6, was analyzed with bidirectional fitting relative to DMSO as the negative control and baseline of activity. Using a type of inducible reporter, measures of mRNA induction for gain or loss-of-signal activity can be used to understand regulation of transcription factor activity. To generalize the intended target to other relatable targets, this assay endpoint is annotated to the cyp intended target family, where the subfamily is xenobiotic metabolism.
(§2) A total of 1060 chemcials from the ToxCast library were tested in eight-point concentration-response experiments. Cell culture and cytotoxicity assays were conducted at Thermo Fisher Scientific's Custom Services facility (Madison, WI). A single lot of human HepaRG cells (Thermo Fisher Scientific, Frederick, MD) was used for the cell culture experiments. 96-well format collagen type I coated plates of human HepaRG cells were prepared using established methods. Briefly, cryopreserved HepaRG cells were thawed, plated at a density of approximately 100,000 cells/well in HepaRG Thaw, Plate, and General Purpose media (HPRG770, Thermo Fisher Scientific), and incubated for 48 hours. 0.5% DMSO was selected as vehicle control to balance the requisite need of DMSO in HepaRG cultures to maintain differentiation (for example, baseline metabolism, proportions of hepatocytes vs. cholangiocytes), while enabling further hepatic receptor pathway activation (for example, PXR and CAR) in response to chemical exposure. 48 hours after plating, the culture medium was replaced with HepaRG Serum-Free Incudtion Media. Cells were exposed to each test chemical in duplicate and maintained in CO2 incubators for another 48 hours. Chemical plates were thawed to room temperature and 200x concentrations of treatment groups were prepared. 8-point conentration-reponse curves were made with the highest exposure at 100 uM, followed by half-log dilutions, all in 0.5% DMSO. Each test plate contained variouse controls, induction positive controls (1mM phenobarbital), cytotoxicity positive controls ([…] aflatoxin B1), vehicle controls (0.5% DMSO), and total lysis controls (0.5% DMSO). Cell morphology images were taken using an Essen IncuCyte FLR automated microscope, with six 96-well plates imaged in about 24 minutes. Images were captured and exported and JPEG files. Spent culture media was transfered to black-well plates for the LDH assay, and remaining media was sorted at -80 C for later use. Cells were treated with RLT buffer and frozen until shipped for gene expression analysis. Total RNA was isolated from the cell suspension in 75 uL of Buffer RLT (Qiagen, Germantown, MD 20874) by Quintiles/Expression Analysis (Durham, NC) using a custom isolation procedure. Total RNA from each plate well was transferred to a preamplification plate. Fluidigm's 96.96 Dynamic ArrayTM (Fluidigm, Amsterdam, the Netherlands) technology was used for gene expression analyses by quantitative reverse transcription polymerase chain reaction (qRT-PCR, performed by Quintiles/Expression Analysis, Durham, NC)89. Standard TaqManTM Assays (Applied Biosystems/ThermoFisher Scientific, Foster City, CA) were used to assess the expression of 93 genes selected based on their selectivity and sensitivity to important hepatic receptors known to be modulated by environmental chemicals; importance in human hepatocyte functionality; and hepatotoxicity. […]

[5] = read-out: Cytochrome P450 2C19 (Homo sapiens) (UniProt P33261); assay: LTEA_HepaRG_CYP2C19: Life Technologies and Expression Analysis (LTEA) Assay for CYP2C19 using HepaRG (AID 2283482)
In short: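 Differentiated HepaRG cells in serum-free induction medium exposed 48 h in duplicate, 8 concentrations from 100 uM by half-log steps in 0.5% DMSO. CYP2C19 mRNA measured by TaqMan qRT-PCR, normalized to ACTB, GAPDH, POLR2A. Bidirectional fit versus DMSO.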

CYP2C8 (gene 1558) = assay: LTEA_HepaRG_CYP2C8: Life Technologies and Expression Analysis (LTEA) Assay for CYP2C8 using HepaRG (AID 2283483)
Protocol: as §1, with “plate.LTEA_HepaRG_CYP2C8” for “plate.LTEA_HepaRG_CYP2B6”, “LTEA_HepaRG_CYP2C8” for “LTEA_HepaRG_CYP2B6”, “LTEA_HepaRG_CYP2C8,” for “LTEA_HepaRG_CYP2B6,”
as §2

CYP2C9 (gene 1559) = assay: LTEA_HepaRG_CYP2C9: Life Technologies and Expression Analysis (LTEA) Assay for CYP2C9 using HepaRG (AID 2283484)
In short: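 CYP2C9 transcript level, quantified by TaqMan qRT-PCR against three housekeeping genes, was fitted bidirectionally relative to 0.5% DMSO. HepaRG cultures were treated 48 h, in duplicate, at eight half-log concentrations topping at 100 uM.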

CYP2E1 (gene 1571) = assay: LTEA_HepaRG_CYP2E1: Life Technologies and Expression Analysis (LTEA) Assay for CYP2E1 using HepaRG (AID 2283485)
In short: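 CYP2E1 transcript measured by Fluidigm qRT-PCR against three housekeeping genes in human HepaRG cells treated 48 h (top 100 uM, half-log steps, 0.5% DMSO vehicle). Gain or loss fitted relative to DMSO baseline.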

CYP4A11 (gene 1579) = assay: LTEA_HepaRG_CYP4A11: Life Technologies and Expression Analysis (LTEA) Assay for CYP4A11 using HepaRG (AID 2283486)
In short: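 Differentiated HepaRG cells, 48 h after plating, exposed in duplicate for 48 h to 8 half-log concentrations up to 100 uM in 0.5% DMSO in serum-free induction medium. CYP4A11 mRNA measured by TaqMan qRT-PCR, normalized to ACTB, GAPDH and POLR2A.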

[6] = read-out: Cytochrome P450 3A4 (Homo sapiens) (UniProt P08684); assay: LTEA_HepaRG_CYP3A4: Life Technologies and Expression Analysis (LTEA) Assay for CYP3A4 using HepaRG (AID 2283487)
Protocol: as §1, with “plate.LTEA_HepaRG_CYP3A4” for “plate.LTEA_HepaRG_CYP2B6”, “LTEA_HepaRG_CYP3A4” for “LTEA_HepaRG_CYP2B6”, “LTEA_HepaRG_CYP3A4,” for “LTEA_HepaRG_CYP2B6,”
as §2

Measured: AC50

Cytochrome P450 2C19 (Homo sapiens), sequence (P33261 whole entry, looked up): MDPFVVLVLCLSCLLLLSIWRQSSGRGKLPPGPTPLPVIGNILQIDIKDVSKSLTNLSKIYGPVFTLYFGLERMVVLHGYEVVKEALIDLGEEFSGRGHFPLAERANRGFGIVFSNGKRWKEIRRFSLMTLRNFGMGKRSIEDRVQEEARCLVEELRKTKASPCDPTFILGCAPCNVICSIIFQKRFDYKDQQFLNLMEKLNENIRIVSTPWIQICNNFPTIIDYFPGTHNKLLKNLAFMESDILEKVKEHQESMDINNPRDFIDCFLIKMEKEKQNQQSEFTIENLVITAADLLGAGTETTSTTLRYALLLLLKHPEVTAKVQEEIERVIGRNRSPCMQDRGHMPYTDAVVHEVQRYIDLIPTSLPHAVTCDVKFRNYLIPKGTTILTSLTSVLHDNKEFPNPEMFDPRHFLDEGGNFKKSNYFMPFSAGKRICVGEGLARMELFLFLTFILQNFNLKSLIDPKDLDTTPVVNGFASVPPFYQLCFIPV
Cytochrome P450 3A4 (Homo sapiens), sequence (P08684 whole entry, looked up): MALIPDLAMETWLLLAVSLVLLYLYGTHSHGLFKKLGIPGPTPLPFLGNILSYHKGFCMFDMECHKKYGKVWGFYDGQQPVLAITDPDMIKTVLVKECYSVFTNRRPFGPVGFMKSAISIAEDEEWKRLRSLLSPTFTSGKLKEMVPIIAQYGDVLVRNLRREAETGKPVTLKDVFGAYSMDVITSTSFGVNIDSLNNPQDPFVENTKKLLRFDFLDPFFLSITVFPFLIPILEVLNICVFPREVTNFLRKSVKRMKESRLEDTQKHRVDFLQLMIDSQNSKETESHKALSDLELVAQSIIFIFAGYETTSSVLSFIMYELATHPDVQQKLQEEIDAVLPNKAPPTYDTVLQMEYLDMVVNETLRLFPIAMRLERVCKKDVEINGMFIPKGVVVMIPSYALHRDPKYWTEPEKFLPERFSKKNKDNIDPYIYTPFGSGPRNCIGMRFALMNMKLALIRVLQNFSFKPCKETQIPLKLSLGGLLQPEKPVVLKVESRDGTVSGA

C#C[C@]1(O)CC[C@H]2[C@@H]3CCc4cc(O)ccc4[C@H]3CC[C@@]21C
active: [4] 4.05 µM | [5] 50 µM | CYP2C8 (gene 1558) 50 µM
inactive: all other assays above

O=C(c1ccc(OCCN2CCCCC2)cc1)c1c(-c2ccc(O)cc2)sc2cc(O)ccc12
active: [3] 73.3 µM | [4] 80.5 µM | CYP2C9 (gene 1559) 50 µM | CYP2E1 (gene 1571) 69.1 µM
inactive: [1] | [2] | CYP2C8 (gene 1558) | CYP4A11 (gene 1579)

C=C(C)C(N)=O
inactive: all assays above

CC/C(=C(\c1ccccc1)c1ccc(OCCN(C)C)cc1)c1ccccc1
inactive: [1] | [2] | [4] | [5] | CYP2C8 (gene 1558) | [6]
active: [2] 11.9 µM | [3] 72.5 µM and 77.4 µM | CYP2E1 (gene 1571) 17 µM and 23.7 µM | CYP4A11 (gene 1579) 19.7 µM and 22.4 µM

COC(=O)c1ccc(C(=O)OC)cc1
inactive: all assays above

C[C@]12CC[C@@H]3c4ccc(O)cc4CC[C@H]3[C@@H]1CC[C@@H]2O
inactive: [1] | [3] | CYP2C9 (gene 1559)
active: [2] 79.5 µM | [4] 1.73 µM | [5] 5.7 µM | CYP2C8 (gene 1558) 4.16 µM | CYP2E1 (gene 1571) 50 µM | CYP4A11 (gene 1579) 76.9 µM | [6] 4.95 µM

CCCCOCCOCCO
inactive: all assays above
